Bioassay records (PubChem BioAssay)
TDP1 cell noCPT: qHTS for Inhibitors of human tyrosyl-DNA phosphodiesterase 1 (TDP1): qHTS in cells in absence of CPT | DT40 Tdp1-/- hTDP1 cells, no CPT, ATP luminescence, 48 h | Potency, µM (series often up to 46.2 µM), for inactives: at the top dose activity change, negative = growth inhibition, hits mostly inhibitors | 420,000 tested, 15% active; further: potency means the concentration at half of the fitted maximal effect; nearly all actives have a fitted effect of over 55% in size
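Luminescent ATP content (CellTiter-Glo) served as the growth readout. Knockout chicken DT40 cells expressing human TDP1 were exposed to compounds without camptothecin for a minimum 48 hr at 37 °C.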
HT1080-NT tox: kills 2HG-producing HT-1080-NT fibrosarcoma cells; Potency, µM (highest dose often 46.1 µM), for the others: top-dose activity, negative = less viability, usual class: cytotoxic; 360,000 tested, 1.6% active; HT-1080-NT fibrosarcoma viability, CellTiter-Glo ATP luminescence, 48 h;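 further: NT is the 2HG producing partner of a matched IDH1 knockdown line; potency means the concentration at half of the fitted maximal effect; 0% = DMSO-treated cells and -100% = media-only wells without cells; nearly all actives have a fitted effect of over 55% in size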
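Toxicity toward the 2HG-producing NT line was scored as %Activity, normalised to DMSO and no-cell wells, from CellTiter-Glo luminescence after 48 hours' treatment.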
HT1080 IDH1KD tx: toxicity to HT-1080 IDH1 knockdown cells (counter line). HT-1080 IDH1 knockdown viability, ATP luminescence, 48 h. Potency, µM (top dose mostly 46.1 µM), without a hit: at the top dose activity, negative = toxicity, hits mostly cytotoxic. 360,000 tested, 2% active. AID 686971;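 further: potency means the concentration at half of the fitted maximal effect; 0% = DMSO wells and -100% = cell-free medium wells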
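Assay cells: HT-1080 with IDH1 knockdown, 750 per well, RPMI/5% FBS. Exposure: 48 h at 37 °C following 2 h pre-incubation. Read: CellTiter-Glo luminescence; fitted concentration-response, curve class assigned.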
IL-1B inflam inh: inflammasome signaling inhibition, IL-1 beta readout; THP-1 LPS/ATP IL-1B secretion, AlphaLISA, 16 h; stronger effect = lower value; activity change, % at 57.5 µM; 360,000 tested, 4.7% active; in the data active means activity change below about -50%; inconclusive means mostly about -30% to -49%
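THP-1 cells pretreated 1 hr with compounds (up to 57.5 uM final), then stimulated with LPS (250 ng/mL final) plus ATP (1.25 mM final); secreted IL-1B measured by AlphaLISA after 16 hr, decreased signal indicating inhibition.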
TDP1 cell CPT: DT40-hTDP1 cell growth loss with CPT; chicken DT40 Tdp1-/-;hTDP1 cells + 20 nM CPT, ATP luminescence, 48 h; Potency, µM (series often up to 46.2 µM), for inactives: top-dose activity change, negative = growth inhibition, usual class: inhibitors; 420,000 tested, 12% active; further: potency means the concentration at half of the fitted maximal effect; nearly all actives have a fitted effect of over 55% in size
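Chicken DT40 Tdp1-/- cells complemented with human TDP1, 400 cells/well, exposed to compounds plus 20 nM camptothecin for at least 48 h at 37 C; viability read as ATP content by CellTiter-Glo luminescence.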
Starred values were filed as active, the others as inactive; ! = not active in a repeat; [ ] = remark or other dose. Sampled rows, rich in hits. Any-hit rate of the full collection: about 19%. Unless noted, the call rests on the fitted dose curve; in most records, active means well fitted curve in the direction sought with a large enough effect; inconclusive means small, poorly fitted or top-dose-only effect, or another doubt; inactive means no such curve, though single readings can be large; an effect the other way counts as inactive or inconclusive. Unless noted, on the % scale 0 is the no-effect control and ±100 the full control effect.

For COc1ccc(CC(=O)Nc2cccc(S(=O)(=O)N3CCCC3)c2)cc1OC the results were TDP1 cell noCPT 18µM*, HT1080-NT tox -1%, HT1080 IDH1KD tx -13%, IL-1B inflam inh -15 and TDP1 cell CPT 15µM*.
Screening COc1cc(NC(=O)c2ccno2)cc(C(=O)Nc2cccc(C(F)(F)F)c2)c1 returned TDP1 cell noCPT 16µM*, HT1080-NT tox -10%, HT1080 IDH1KD tx -6%, IL-1B inflam inh -6 and TDP1 cell CPT inconclusive.
`CCOC(=O)C1(C)CCN1C(=O)c1cc(C)oc1C` (centres undefined) gave TDP1 cell noCPT 0%, HT1080-NT tox 21%, HT1080 IDH1KD tx 4%, IL-1B inflam inh -9 and TDP1 cell CPT -13%.
For COc1ccc(CCNC(=O)C2CCN(c3nccc(C)n3)CC2)cc1 the results were TDP1 cell noCPT inconclusive, HT1080-NT tox 1%, HT1080 IDH1KD tx -3%, IL-1B inflam inh -16 and TDP1 cell CPT -1%.
CCCCCCNC(=O)OC12CN(C(=O)OC(C)C)N(C(=O)OC(C)C)CC1(O)CN(S(=O)(=O)c1ccc(C)cc1)C2 (centres undefined) was read as TDP1 cell noCPT 21µM*, HT1080-NT tox -28%, HT1080 IDH1KD tx inconclusive, IL-1B inflam inh -26 and TDP1 cell CPT inconclusive.
`NC(=O)C1CCN(C(=O)Cn2c(-c3cccs3)cc3ccccc32)CC1` gave TDP1 cell noCPT 11% and TDP1 cell CPT 21%.
Screening CCOC(=O)CNC(=O)C1COc2ccccc2O1 (centres undefined) returned TDP1 cell noCPT -11%, HT1080-NT tox 7%, HT1080 IDH1KD tx 9%, IL-1B inflam inh -10 and TDP1 cell CPT 1%.
For CCCCCCCCCCC/C=C\C/C=C\CCCC(=O)O the results were TDP1 cell noCPT 7%[4.12 µM] and TDP1 cell CPT 0%[4.12 µM].
Screening CC(C)(C)c1ccc(C(=O)N2CCN(c3ccc(N4CCOCC4)nn3)CC2)cc1 returned TDP1 cell noCPT inconclusive, HT1080-NT tox -3%, HT1080 IDH1KD tx -15%, IL-1B inflam inh 13 and TDP1 cell CPT inconclusive.
Screening CCN1CCN(Cc2c(O)ccc3oc(C)c(C(=O)Nc4cccc(C(F)(F)F)c4)c23)CC1 returned TDP1 cell noCPT inconclusive and TDP1 cell CPT 15µM*.
For CC1CCN(C(=O)CSc2nc(-c3ccc(C(C)C)cc3)no2)CC1 the results were TDP1 cell noCPT 23µM* and TDP1 cell CPT 21µM*.
For CCCC(=O)Nc1c(-c2cccc(C)c2)c(=O)c2ccccc2n1C the results were TDP1 cell noCPT inconclusive, HT1080-NT tox 3%, HT1080 IDH1KD tx 3%, IL-1B inflam inh 24 and TDP1 cell CPT inconclusive.
Screening CCN1CCCC(OC(=O)c2cc(-c3ccc(C)cc3)nc3ccccc23)C1 (centres undefined) returned TDP1 cell noCPT 16µM*, HT1080-NT tox -28%, HT1080 IDH1KD tx inconclusive, IL-1B inflam inh -147* and TDP1 cell CPT inconclusive.
COc1cccc(-c2cc3c(c(OC)c2)OCCN(Cc2ccccc2O)C3)n1 was read as TDP1 cell noCPT -16% and TDP1 cell CPT 0%.
For C/C(=C\C(=O)c1ccc(C)cc1)Nc1cccc(O)c1 the results were TDP1 cell noCPT inconclusive, HT1080-NT tox -19%, HT1080 IDH1KD tx -25%, IL-1B inflam inh -2 and TDP1 cell CPT 18µM*.
Screening CCS(=O)(=O)N1CCN(c2nc(-c3ccccc3)cs2)CC1 returned TDP1 cell noCPT -27%, HT1080-NT tox -3%, HT1080 IDH1KD tx -3%, IL-1B inflam inh 0 and TDP1 cell CPT -1%.
c1ccc2c(c1)CCN(c1nc3cc4c(cc3s1)OCCO4)C2 was read as TDP1 cell noCPT inconclusive, HT1080-NT tox inconclusive, HT1080 IDH1KD tx inconclusive, IL-1B inflam inh -58* and TDP1 cell CPT 10µM*.
`COc1cccc(C(O)c2ncc(-c3ccccc3)[nH]2)c1` (centres undefined) gave TDP1 cell noCPT -23%, HT1080-NT tox 15%, HT1080 IDH1KD tx 7%, IL-1B inflam inh 18 and TDP1 cell CPT inconclusive.
`C=CCn1cccc(C(=O)Nc2ccc(C)cc2)c1=O` gave TDP1 cell noCPT -9%, HT1080-NT tox -5%, HT1080 IDH1KD tx -8%, IL-1B inflam inh 0 and TDP1 cell CPT -23%.
`CCN1CCN(C2=C(NS(=O)(=O)c3ccccc3)C(=O)c3ccccc3C2=O)CC1` gave TDP1 cell noCPT 16µM*, HT1080-NT tox 5%, HT1080 IDH1KD tx -3%, IL-1B inflam inh 54 and TDP1 cell CPT 21µM*.
Screening COc1ccc(C2=NO[C@@H]3[C@@H]4C[C@@H]([C@H]5C(=O)N(C)C(=O)[C@@H]45)[C@H]23)c(OC)c1 returned TDP1 cell noCPT -25%, HT1080-NT tox 16%, HT1080 IDH1KD tx 15%, IL-1B inflam inh 22 and TDP1 cell CPT 5%.
CC(C)C(=O)Nc1nnc(SCC(=O)NCc2ccco2)s1 was read as TDP1 cell noCPT -19%, HT1080-NT tox 11%, HT1080 IDH1KD tx 14%, IL-1B inflam inh 13 and TDP1 cell CPT 0%.
CCOc1ccc(OCC)c(NC(=O)CSc2nc3c(c(=O)n(C)c(=O)n3C)n2CC)c1 was read as TDP1 cell noCPT 23µM*, HT1080-NT tox 4%, HT1080 IDH1KD tx -9%, IL-1B inflam inh 1 and TDP1 cell CPT inconclusive.
CCOC(=O)c1cnc(N2CCN(c3ccccc3)CC2)[nH]c1=O was read as TDP1 cell noCPT -11%, HT1080-NT tox 3%, HT1080 IDH1KD tx 15%, IL-1B inflam inh 8 and TDP1 cell CPT 7%.
Screening C=CC[C@@H](CC(=O)NCCO)C(=O)NC[C@H](OC(=O)[C@@H](CC=C)Cc1ccc(F)cc1)c1ccccc1 returned TDP1 cell noCPT 12µM*, HT1080-NT tox -29%, HT1080 IDH1KD tx -11%, IL-1B inflam inh -15 and TDP1 cell CPT 15µM*.
`O=c1cc(OCc2ccccc2)cc[nH]1` gave TDP1 cell noCPT 8%, HT1080-NT tox 13%, HT1080 IDH1KD tx 8%, IL-1B inflam inh -66* and TDP1 cell CPT 2%.
CCCN1C/C(=C/c2cccc([N+](=O)[O-])c2)C(=O)/C(=C/c2cccc([N+](=O)[O-])c2)C1 was read as TDP1 cell noCPT 0.65µM*, HT1080-NT tox -5%, HT1080 IDH1KD tx 23µM*, IL-1B inflam inh -94* and TDP1 cell CPT 1µM*.
